Assay outcomes (PubChem BioAssay)
WT yeast gro inh – growth inhibition of WT yeast, mitochondrial fusion screen | mitochondrial fusion phenotypic screen, WT strain | inhibition, % at 10 µM | hit rate 2.1% among 190,000 | AID 1362; in the data active means inhibition above about 58%; tested in S. cerevisiae
ROMK mod – modulators of human ROMK potassium channel. P48048. Tet-inducible ROMK, thallium flux fluorescence; actives lie on both sides. B-score at 10 µM. hit rate 2% among 130,000. AID 1918;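 active means signal ratio slope over the read window, or its plate-corrected B-score, at least 3 SD from the plate mean, either direction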;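 further: B-score of the F/F0 ratio slope over 7 to 12 s after thallium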
Calpain2 inh – inhibitors of pig calpain II; AID 1236; inhibition, % at 16 µM; hit rate 0.37% among 220,000; purified calpain II, fluorogenic peptide substrate, 30 min;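 active means inhibition above about 50%, limit read from the data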
Lmaj promast – Leishmania major promastigote growth inhibition; inhibition, % at 10 µM; hit rate 9% among 200,000; Leishmania major promastigotes, resazurin fluorescence viability; in the data active means inhibition above about 50%;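 further: promastigotes grown with compound for 44 hours at 28 °C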
Cl transport mod – KCC2 (human) Cl- transport modulation; Q9H2X9; KCC2 cells, thallium flux FluoZin-2 fluorescence; B-score of Tl+ flux slope (higher = more flux/activation; lower = inhibition) at 10 µM; hit rate 2.2% among 190,000; AID 1456;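 active means thallium flux slope and its plate-corrected score both differing from the plate sample mean at a set confidence after two filtering rounds, in either direction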;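 further: slope of fluorescence scaled to starting intensity during 10 to 20 s after thallium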
* marks the source's active call; other numbers are inactive results. Hits are enriched below; roughly 12% of the tested compounds scored in any of these assays.

For O=C(NC(=S)Nc1ccccn1)c1ccco1 the results were WT yeast gro inh 24.6, Calpain2 inh 14.3, Lmaj promast -0.3 and Cl transport mod 10.4*.
COc1ccc(OC(C)C(=O)NCCC2=CCCCC2)cc1 (stereo not given) was read as WT yeast gro inh 2.9, ROMK mod -0.149, Calpain2 inh 7.0, Lmaj promast 10.1 and Cl transport mod -0.875.
O=[N+]([O-])c1ccc(CNC2CCCc3ccccc32)cc1 (stereo not given) was read as WT yeast gro inh 9.0, ROMK mod -1.58, Calpain2 inh 36.8 and Lmaj promast 82.7*.
For Cc1cc(NC(=O)CCC(=O)N(Cc2cccs2)C(C(=O)NC2CCCC2)c2ccccc2)no1 (stereo not given) the results were WT yeast gro inh 16.4, ROMK mod -0.901, Calpain2 inh 30.7, Lmaj promast 94.4* and Cl transport mod -0.00958.
Screening CCNCc1ccc(OCc2cccs2)c(OCC)c1 returned WT yeast gro inh -3.8, ROMK mod -0.0246, Calpain2 inh -42.0, Lmaj promast 53.8* and Cl transport mod -0.643.
`CCCCCCOC(=O)/C=C/c1c(C)[nH]c(=O)[nH]c1=O` gave WT yeast gro inh 0.9, Calpain2 inh 19.3, Lmaj promast 94.1* and Cl transport mod 0.941.
For CC(C)(C)CC(C)(C)NC(=S)NC1CCN(Cc2ccccc2)CC1 the results were WT yeast gro inh 14.6, ROMK mod -0.385, Calpain2 inh -3.6, Lmaj promast 89.3* and Cl transport mod 0.924.
For C/C(=N/N=C/c1ccc(N(C)C)cc1)c1ccccc1 the results were WT yeast gro inh -1.7, Calpain2 inh 18.5, Lmaj promast 80.3* and Cl transport mod -0.00044.
For COc1ccc(-c2nnc(SCc3ccccc3F)o2)cc1OC the results were WT yeast gro inh 6.0, ROMK mod -0.132, Calpain2 inh -24.8, Lmaj promast -3.2 and Cl transport mod 0.14.
Cc1ccc(C)c(OCCCCCn2ccnc2)c1 was read as WT yeast gro inh -3.5, Calpain2 inh -16.2 and Lmaj promast 100.2*.
For Cc1ccc(NC(=O)c2ccc(OCc3c(C)noc3C)cc2)cc1 the results were Calpain2 inh 3.5 and Cl transport mod 0.00428.
Screening CCc1ccc(C(=O)NC(CC(C)C)C(=O)O)cc1 (stereo not given) returned WT yeast gro inh -11.5, ROMK mod -0.398, Calpain2 inh 1.2, Lmaj promast -2.2 and Cl transport mod 4.68*.
`CCOC(=O)c1c(N)sc(C(=O)Nc2ccccc2)c1C` gave WT yeast gro inh 11.6, ROMK mod -0.0865, Calpain2 inh -9.0, Lmaj promast 58.2* and Cl transport mod -0.555.
`CCCCCc1c(C)nc(Nc2nc(C)c3cc(OC)ccc3n2)[nH]c1=O` gave WT yeast gro inh -14.6, ROMK mod 0.167, Calpain2 inh -149.4 and Lmaj promast 98.7*.
Cc1cc2oc(=O)cc(CN3CCCc4ccccc43)c2cc1C was read as WT yeast gro inh 7.2, Calpain2 inh -23.8, Lmaj promast 99.3* and Cl transport mod -0.879.
`CCN(CC)c1ccc(C2NCC(c3ccc([N+](=O)[O-])cc3)O2)cc1` (stereo not given) gave WT yeast gro inh -7.1, ROMK mod -0.0072, Calpain2 inh -11.7 and Lmaj promast -2.0.
Screening Cc1cc2cc(CCNC(=O)c3ccc(C)c([N+](=O)[O-])c3)c(=O)[nH]c2cc1C returned WT yeast gro inh 5.0, ROMK mod -0.621, Calpain2 inh -26.0, Lmaj promast 10.2 and Cl transport mod -0.792.
For O=c1c2ccccc2c(-c2ccccc2)nn1Cc1c(Cl)cccc1Cl the results were WT yeast gro inh 61.4*, Calpain2 inh -17.1 and Lmaj promast 4.9.
`O=C(CCCCn1c(=O)[nH]c2ccccc2c1=O)N1CCN(c2cccc(C(F)(F)F)c2)CC1` gave WT yeast gro inh 13.3, ROMK mod -1.8, Calpain2 inh 14.6, Lmaj promast 82.5* and Cl transport mod -0.67.
Cc1nn(-c2ccccc2)nc1CNS(C)(=O)=O was read as Calpain2 inh -33.0 and Cl transport mod 0.191.
For COc1ccc(-c2cc3nc(-c4ccccc4)cc(N4CCC(O)CC4)n3n2)cc1 the results were WT yeast gro inh 61.6*, ROMK mod -0.201, Calpain2 inh inactive, Lmaj promast 37.7 and Cl transport mod 0.532.
For O=C(NCc1ccncc1)C(=O)Nc1nc2ccccc2s1 the results were WT yeast gro inh -18.9, ROMK mod 0.251, Calpain2 inh 21.3, Lmaj promast -3.3 and Cl transport mod 0.704.
For CCOC(=O)C1=C(N)N(c2ccccc2Oc2ccccc2)C(=O)C1 the results were WT yeast gro inh 24.1, Calpain2 inh 22.8, Lmaj promast -1.3 and Cl transport mod -0.465.
`Cc1cc(NC(=O)c2cccc(S(=O)(=O)N3c4ccccc4CC3C)c2)no1` (stereo not given) gave Calpain2 inh -7.5 and Cl transport mod -0.192.
`Cc1cccc(OC(=O)n2c(=S)oc3cc(Cl)ccc32)c1` gave WT yeast gro inh 2.7, Calpain2 inh 0.1, Lmaj promast -3.5 and Cl transport mod 4.75*.
O=C1NCCN(Cc2ccc(Cl)c(F)c2)C1CC(=O)N1CCCCO1 (stereo not given) was read as WT yeast gro inh -3.3, ROMK mod -0.356, Calpain2 inh -45.4 and Lmaj promast -2.6.
Screening C#C[C@]1(O)CC[C@H]2[C@@H]3CCc4cc(OC)ccc4[C@H]3CC[C@@]21C returned WT yeast gro inh 23.8, Calpain2 inh -4.9, Lmaj promast 0.3 and Cl transport mod -0.335.
Cc1cccc(N2CN=C3SCC(=O)N3C2)c1 was read as Calpain2 inh -0.7 and Cl transport mod 0.568.
Cc1nc(NC(=O)c2cccs2)ccc1Br was read as WT yeast gro inh 18.8, ROMK mod -0.119, Calpain2 inh -3.1, Lmaj promast 4.0 and Cl transport mod -1.28.
For CCOC(=O)C1(Cc2cccc(OC)c2)CCN(Cc2cccc3cnccc23)CC1 the results were WT yeast gro inh 33.4, ROMK mod 0.0873, Calpain2 inh 10.2 and Lmaj promast 91.3*.
Screening CC1=C(C(=O)Nc2ccccc2)C(c2ccco2)C(C#N)=C(SCC(=O)OC(C)C)N1 (stereo not given) returned WT yeast gro inh 21.8, Calpain2 inh -21.1, Lmaj promast 14.2 and Cl transport mod -2.94.
NC(=O)c1ccc(NCCCN2CCOCC2)c([N+](=O)[O-])c1 was read as WT yeast gro inh 2.1, ROMK mod 0.0659, Calpain2 inh -0.9, Lmaj promast -5.2 and Cl transport mod 0.913.
CC(=O)c1cccc(CN2CCN(Cc3ccc(C)cc3)C(CCO)C2)c1 (stereo not given) was read as WT yeast gro inh 6.2, ROMK mod 0.214, Calpain2 inh -23.7 and Lmaj promast 79.3*.
